Shown are actives, neighbours in structure and some others; about 4.7% of the full set was active somewhere.
HTT-AS promoter: activates huntingtin-antisense promoter activity. hit rate 0.24% among 48,000. HEK293 HTT-AS promoter firefly luciferase reporter, 24 h; response scale: percent change from vehicle, -100% = no light. AID 1508624. Potency, µM (top dose mostly 57.5 µM), for the others: at the highest dose activity change, positive = activation, actives largely listed as activators; further: potency means the concentration at half of the fitted maximal effect; nearly all actives have a fitted effect of over 55% in size
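Quantitative HTS used concentration series of up to 57.5 uM final on HEK293 luciferase reporter cells, 24 h at 37 degrees C. Readout was Dual-Glo firefly luminescence.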
GPR32 ag: agonists of human resolvin D1 receptor DRV1 (GPR32); CHO-K1 GPR32 beta-arrestin PathHunter luminescence, 90 min; zero percent set by DMSO-only wells; activation, % at 76.9 µM; hit rate 2.5% among 48,000; AID 1346428;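 active means activation of at least 60% and not above a set upper limit, about 1 call in 100 departs from these limits; inconclusive means activation of 40% to 60%, or above that upper limit; inactive means activation under 40%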; further: 0% is about no effect
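PathHunter enzyme-fragment complementation, CHO-K1 GPR32 stable line; 2,500 cells/well, overnight attach; cpd 90 min 37 °C 5% CO2; detection reagent 1 h RT; chemiluminescence. DMSO = EC0.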
GALC G270D up: galactocerebrosidase G270D activity enhancement, cell-based; 145M-Twi-hGALC-G270D cells (Twitcher mouse brain line with human GALC G270D), HMU-beta-Gal fluorescence, 48 h; Potency, µM (series often up to 57.5 µM), hits mostly activators; hit rate 0.1% among 45,000; further: potency means the concentration at half of the fitted maximal effect; 0% is about no effect; nearly all actives have a fitted effect of over 65% in size
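Fluorogenic HMU-b-Gal hydrolysis (0.1 mM final, pH 5.2 citrate-phosphate with 1 mg/mL sodium taurocholate; carbonate stop buffer) measures mutant GALC activity after compound treatment of live 145M-Twi Twitcher brain cells stably carrying human GALC-G270D, with wild-type GALC line alongside; activation sought.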
FH mod: Identification of activators of human fumarate hydratase by quantitative high-throughput screening; Fumarate hydratase, mitochondrial (Homo sapiens), P07954; FH coupled MDH/diaphorase resazurin fluorescence, 15 min; Potency, µM (titrated, usually from 79.9 µM), inactives show at the highest dose activity change, negative = inhibition, hits mostly inhibitors; hit rate 0.22% among 54,000; further: potency means the concentration at half of the fitted maximal effect; on the % scale 0 is the no-effect control and ±100 the full control effect; the screen sought activators but most active calls are inhibition curves; nearly all actives have a fitted effect of over 45% in size
HTT prom inh: inhibits huntingtin promoter activity; HEK293 HTT promoter firefly luciferase reporter, 24 h; Potency, µM (top dose mostly 57.5 µM), for the others: at the highest dose activity change, negative = inhibition, actives largely listed as inhibitors; hit rate 0.93% among 48,000; AID 1508623; further: potency means the concentration at half of the fitted maximal effect; nearly all actives have a fitted effect of over 50% in size
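HEK293 luciferase promoter-reporter cells (2,500/well) plated 24 h, then compounds added at up to 57.5 uM final for 24 h at 37 °C. Firefly luminescence by Dual-Glo, normalized to vehicle (0%) and zero RLU (-100%).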
NTMT1 inh: inhibitors of human N-terminal methyltransferase NTMT1; Q9BV86; NTMT1 MTase-Glo SAH luminescence, purified enzyme; Potency, µM (highest dose often 114 µM), for the others: top-dose activity change, negative = inhibition, usual class: inhibitors; hit rate 2.5% among 59,000;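 further: potency means the concentration at half of the fitted maximal effect; plate controls were DMSO vehicle for no effect and no enzyme for full effect; nearly all actives have a fitted effect of over 65% in size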
Target sequence (Q9BV86 whole entry, looked up): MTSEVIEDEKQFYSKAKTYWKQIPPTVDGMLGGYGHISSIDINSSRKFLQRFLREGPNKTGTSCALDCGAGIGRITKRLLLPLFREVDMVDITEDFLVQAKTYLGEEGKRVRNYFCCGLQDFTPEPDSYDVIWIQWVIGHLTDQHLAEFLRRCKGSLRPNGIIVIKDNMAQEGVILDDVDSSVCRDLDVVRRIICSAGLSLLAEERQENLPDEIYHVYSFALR
* = called active by the depositor; i = inactive; ? = inconclusive; . = no result given; ! = not active in a repeat; [ ] = remark or other dose. Unless noted, the call rests on the fitted dose curve; in most records, active means well fitted curve in the direction sought with a large enough effect; inconclusive means small, poorly fitted or top-dose-only effect, or another doubt; inactive means no such curve, though single readings can be large; an effect the other way counts as inactive or inconclusive.

SMILES	HTT-AS promoter	GPR32 ag	GALC G270D up	FH mod	HTT prom inh	NTMT1 inh
CC(NC(=O)CSc1nc(-c2cccc(Cl)c2)nc2cc(=O)[nH]n12)c1nc2ccccc2n1C (stereo not given)	.	69*	.	.	.	.
O=C(O)c1cccnc1Nc1cccc(C(F)(F)F)c1	-15%	100*!	i	-16%[53.3 µM]	-5%	?
Cc1ccc(-c2ccc(=O)n(CC(=O)N(C)[C@@H](C)c3ccccc3)n2)cc1	.	.	.	.	.	-1%
COCOC1CCC(C(=O)Nc2ccc([S+](=O)([O-])Nc3nccs3)cc2)CC1 (stereo not given)	.	.	.	.	.	15%
CC1=C2C(=O)C=C(CO)C2[C@H]2OC(=O)[C@H](C)[C@@H]2[C@@H](OC(=O)Cc2ccc(O)cc2)C1 (stereo not given in full)	.	.	.	4%[53.3 µM]	.	-1%[29.8 µM]
CCN(C(=O)C1CCC(CNS(=O)(=O)c2cccc3nsnc23)CC1)c1ccc(C)c(C)c1 (stereo not given)	-35%	-17	i	-35%	?	17%
OCc1cnc(SCc2ccccc2F)n1Cc1ccc(F)cc1	-31%	94*	i	6%	-21%	-8%
COc1ccc(CNC(=O)CC(C)CC2=NS(=O)(=O)c3ccccc3N2)cc1 (stereo not given)	-23%	5	i	5%	?	11%
CN1CCN(c2nc(-c3ccc(C(=O)NC4(C(=O)NCC#N)CCCCC4)cc3)cs2)CC1	.	.	.	7%	.	-1%[57.5 µM]
COc1ccc(N2CCN(CCCNC(=O)c3c(C)nn(-c4ccc(F)cc4)c3-n3cccc3)CC2)cc1	-35%	63*	i	-12%	?	1%
COCCCNC(=O)c1ccc(Cn2c(=O)c3ccccc3n(CC(=O)Nc3ccc(C)cc3C)c2=O)cc1	-4%	7	i	-22%	-8%	?
Cc1ccc(-n2ncc3c(NC4CCCCCC4)ncnc32)cc1	-5%	27	i	-4%	-30%	-4%
CCOC(=O)c1c(C)[nH]c(C)c1S(=O)(=O)N1CCN(c2cccc(C(F)(F)F)c2)CC1	-43%	-10	1.1µM*	-32%	?	-6%
O=C(/C=C/N1C[C@H]2C[C@@H]1CN2c1ccccn1)c1ccccc1O	.	.	.	.	.	10%[4.22 µM]
Cc1nc2cc(-c3ccccc3)nn2c(C)c1CCC(=O)NCc1cccc(Cl)c1	-71%	23	i	-12%	13µM*	-1%
NC(=O)CSc1nc2ccc(NC(=O)COc3ccccc3Cl)cc2s1	-15%	90*	i	-3%	-12%	?
CC[C@H](NC(=O)[C@H](CS(=O)(=O)CC1CC1)N[C@@H](c1ccc(F)cc1)C(F)(F)F)C(=O)C(=O)NC1CC1	.	.	.	7%	.	11%
O=S(=O)(NCc1ccccc1)c1ccc2[nH]c3c(c2c1)CCCCC3	-32%	11	i	?	?	-15%
CCc1oc2ccccc2c1C(=O)c1cc(Br)c(O)c(Br)c1	-43%	38	i	-24%[53.3 µM]	?	79µM*
O=C(c1ccc(F)cc1F)N1CCC(c2noc(-c3ccc(S(=O)(=O)N4CCCC4)cc3)n2)CC1	-2%	2	i	1%	-7%	5%
Cc1cc(C)cc(NC(=O)C2CC(=O)N(c3ccccc3)C2)c1 (stereo not given)	10%	118*	i	-9%	-15%	2%
Cc1nc(Nc2ccc(Cl)cc2)cc(-c2ccccc2)n1	?	67*	i	?	37%	8%
O=C(Cn1nc(-c2ccc(F)cc2)ccc1=O)NCCc1ccccc1	.	.	.	.	.	79µM*
COc1c2c(cc3c1-c1c(cc4c(c1OC)OCO4)CC(C)C(C)C3)OCO2 (stereo not given)	.	.	.	-8%[53.3 µM]	.	20%[29.8 µM]
Cc1ccc(C(C)c2ccc(=O)n(CC(=O)NCCc3ccccc3)n2)cc1 (stereo not given)	.	.	.	.	.	1%
CC1CCc2nc3ncn(Cc4ccc(Cl)cc4)c(=O)c3cc2C1 (stereo not given)	3.2µM*	-16	i	-1%	47%	?

Screening results deposited in PubChem BioAssay by National Center for Advancing Translational Sciences (NCATS).
